Among the data in ChEMBL document CHEMBL3433997, “St. Jude Leishmania screening dataset” (2016) are inhibition values, retold here.

For orientation: inhibition means the change of the read-out against control, counted positive when it falls.

The structures appear in SMILES notation. “And” between values parts separate entries of the source, which are not always exact repeats. Equal entries are not always repeated.

Holding throughout (assay type): functional
The target in test [1] is Solute carrier family 2, facilitated glucose transporter member 1 (Homo sapiens) (UniProt P11166). The experiment in a line: ST_JUDE_LEISH: Cytotoxicity at 2uM final concentration against transgenic Leishmania Mexicana promastigotes LmGLUT1 that are glucose transport deficient and complemented with the human glucose transporter GLUT1. Activity is measured by DNA content using SYBR green in vitro.

Test [2] addresses Hexose transporter 1 (Plasmodium falciparum) (UniProt O97467). The test is described as follows: ST_JUDE_LEISH: Cytotoxicity at 2uM final concentration against transgenic Leishmania Mexicana promastigotes LmPfHT that are glucose transport deficient and complemented with the Plasmodium falciparum hexose transporter. Activity is measured by DNA content using SYBR green in vitro.

The target of test [3] is Glucose transporter (Leishmania mexicana) (UniProt O61059). The experiment in a line: ST_JUDE_LEISH: Cytotoxicity at 2uM final concentration against transgenic Leishmania Mexicana promastigotes LmGT2 that are glucose transport deficient and complemented with the L. Mexicana glucose transporter 2. Activity is measured by DNA content using SYBR green in vitro.

Sequence of Solute carrier family 2, facilitated glucose transporter member 1 (Homo sapiens) (P11166 whole entry): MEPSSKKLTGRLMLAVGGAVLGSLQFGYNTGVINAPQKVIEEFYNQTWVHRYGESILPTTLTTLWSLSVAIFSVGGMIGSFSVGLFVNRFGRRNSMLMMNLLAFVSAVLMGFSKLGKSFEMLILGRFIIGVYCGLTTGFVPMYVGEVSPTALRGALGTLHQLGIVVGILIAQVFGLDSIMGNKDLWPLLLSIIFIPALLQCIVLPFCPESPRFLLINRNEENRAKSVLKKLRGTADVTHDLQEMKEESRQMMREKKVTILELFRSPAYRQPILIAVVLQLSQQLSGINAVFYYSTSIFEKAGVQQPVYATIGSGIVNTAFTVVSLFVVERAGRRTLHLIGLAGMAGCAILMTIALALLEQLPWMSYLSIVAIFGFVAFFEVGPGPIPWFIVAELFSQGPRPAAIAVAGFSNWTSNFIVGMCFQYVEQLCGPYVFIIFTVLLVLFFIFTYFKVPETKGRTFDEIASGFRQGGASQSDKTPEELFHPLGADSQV

As for `COc1ccc(NC(=S)NC(NC(=O)CF)C(Cl)(Cl)Cl)cc1[N+](=O)[O-]` (stereo unspecified), the inhibition in test [1] is 3.05%; in test [2], -3.38%; in test [3], -1.65%.

`Cc1ccc2c(C3=CCN(CCCCC4(C)C(=O)Nc5ccccc54)CC3)c(C)[nH]c2c1` (stereo unspecified): the inhibition in test [1] was 0.29%; in test [2], 0.34%; in test [3], -0.56%.

For `CN1CC=C(C=Cc2c[nH]c3ccccc23)CC1`, the inhibition in test [1] worked out at 0.96%; in test [2], 2.14%; in test [3], 3.25%.

On to `C[C@H](Cc1ccc(OCCCCCCOc2ccccc2)cc1)NC[C@@H](O)c1cc(Br)no1`, for which the inhibition is 2.44% in test [1], 0.72% in test [2] and -0.07% in test [3].

Take `CC[C@H]1CN2CC[C@H]1C[C@H]2[C@H](O)c1cc(Cl)nc2ccc(OC)cc12`: the results for the inhibition in test [1], in test [2] and in test [3] were 2.23%, 1.71% and 1.61%, respectively.

As for `CCCN(CC(=O)NCCc1ccccc1)c1ccc(C#N)c2ccccc12`, the inhibition in test [1] was 2.23%; in test [2], 1.5%; in test [3], 1.66%.

`O=C(/C=C/c1ccc(Cl)c(Cl)c1)N1CCC(CN2CCC(c3c(-c4ccccc4)[nH]c4ccccc34)CC2)CC1`: the figures for the inhibition in test [1], in test [2] and in test [3] were -1.32%, 1.74% and 0.62%, respectively.

For the compound `O=C1COc2ccccc2N1CCN1CCC(NCc2ccc(-c3cccs3)cc2)CC1`, the inhibition in test [1] is 8.28%; in test [2], 7.16%; in test [3], 3.03%.

Regarding `COc1ccc(CC(C)NCC(O)c2cccc(Cl)c2F)cc1` (stereo unspecified), the inhibition in test [1] is 1.96%; in test [2], -0.19%; in test [3] it was 0.32%.

`COC(=O)C(C)(C)c1ccc(CC(C)NCC(O)c2cccc(C(F)(F)F)c2)cc1` (stereo unspecified): the inhibition in test [1] came out at 10.5%; in test [2], 6.92%; in test [3], 9.96%.

Turning to `CC[C@H]1CN2CC[C@H]1C[C@H]2[C@@H](O)c1cc(OCCCN(C)C)nc2ccc(OC)cc12`, the results for the inhibition in test [1], in test [2] and in test [3] were -1.68%, -1.68% and -0.74%, respectively.

For `CC[C@H]1CN2CC[C@H]1C[C@H]2[C@H](O)c1cc(-c2ccccc2C)nc2ccc(OC)cc12`, the results for the inhibition in test [1], in test [2] and in test [3] were 0.33%, 0.37% and -4.71%, respectively.

Turning to `O=C(c1cc(C(=O)NCc2ccc(Cl)cc2)c(=O)n(Cc2ccc(Cl)cc2)c1)c1cc(F)ccc1O`, the inhibition in test [1] was found to be 2.53%; in test [2] it was 1.86%; in test [3], 1.19%.

Consider `Oc1ccccc1CNCC(O)c1cccc(C(F)(F)F)c1` (stereo unspecified), for which the inhibition in test [1] is -0.54%; in test [2], -1.26%; in test [3], -1.55%.

`COC(=O)c1ccc(C[C@@H](C)NC[C@H](O)c2cccc(C(F)(F)F)c2)cc1`: the values for the inhibition in test [1], in test [2] and in test [3] were 3.2%, 4.43% and 0.45%, respectively.

For the compound `CNC(=O)c1ccc2[nH]cc(C3CCN(CC4CCC(NC(=O)/C=C/c5ccc(Cl)c(Cl)c5)CC4)CC3)c2c1` (stereo unspecified), the inhibition in test [1] stood at 9.29%; in test [2], 7.99%; in test [3], 4.82%.

As to `CC(C)N(C)C(=O)n1cnc(S(=O)(=O)C2CC3CCC2C3)n1` (stereo unspecified), the inhibition was 2.26% in test [1], 1.45% in test [2] and -0.84% in test [3].

Regarding `CC(=O)C1(c2ccccc2)CCN(CCC2(c3ccc(Cl)c(Cl)c3)CN(C(=O)CC(C)C)CCO2)CC1` (stereo unspecified), the values for the inhibition in test [1], in test [2] and in test [3] were -0.51%, 0.43% and -2.67%, respectively.

`COc1cc(C(=O)NC2CCC(CN3CCC(c4c[nH]c5ccccc45)CC3)CC2)cc(Cl)n1` (stereo unspecified): the inhibition in test [1] is 1.3%; in test [2] it was -0.71%; in test [3], 2.31%.

Take `O=C(/C=C/c1ccc(Cl)c(Cl)c1)NC1CCC(CN2CCC(c3c[nH]c4ccc(O)cc34)CC2)CC1` (stereo unspecified): the inhibition in test [1] is 1.43% and 1.97%; in test [2] it was 0.14% and 2.98%; in test [3] it was -2.67% and 3.13%.

Take `COc1ccc(OC)c(C(O)CNC(C)C)c1` (stereo unspecified): the inhibition in test [1] came out at 1.92%; in test [2], 2.47%; in test [3], 0.42%.

Take `O=C(NC1CCC(CN2CCC(c3c[nH]c4ccccc34)CC2)CC1)c1cc(-c2ccccc2)c(C(F)(F)F)s1` (stereo unspecified): the inhibition amounted to 11.2% in test [1], 14.7% in test [2] and 6.95% in test [3].

As for `O=C(O)c1ccc2nc(-c3ccc(-c4ccccc4)cc3)n(C3CCN(Cc4ccc(-c5ncc[nH]5)cc4)CC3)c2c1`, the inhibition in test [1] was determined as 9.41%; in test [2], 8.89%; in test [3], 8.84%.

Consider `C/C=C1\CN2CC[C@H]1C[C@H]2[C@H](O)c1ccnc2ccc(OC)cc12`, for which the inhibition is 10% and 3.4% in test [1]; 9.89% and 3.71% in test [2]; 9.9% and 2.84% in test [3].

As to `COc1ccc(CCNCc2ccc3nc(N)c(C)cc3c2)cc1`, the inhibition was 0.92% in test [1], 2.14% in test [2] and 3.68% in test [3].

Take `CC[C@H]1CN2CCc3cc(OC)c(OC)cc3[C@@H]2C[C@@H]1C[C@H]1NCCc2c1cc(OC)c(O)c2I`: the inhibition in test [1] is 93.9%; in test [2] it was 96.6%; in test [3], 90%.

For `CCOC(C(=O)OCC1CCCN1C(C)C)(c1ccccc1)c1ccccc1` (stereo unspecified), the inhibition in test [1] was determined as 3.57%; in test [2], 3.09%; in test [3], 1.53%.

Turning to `O=C(/C=C/c1ccc([N+](=O)[O-])cc1)NC1CCC(CN2CCC(c3c[nH]c4ccccc34)CC2)CC1` (stereo unspecified), the inhibition is 2.8% and -1.4% in test [1]; 1.89% and -2.18% in test [2]; 0.45% in test [3].

Consider `O=C(/C=C/c1ccc(Cl)c(Cl)c1)NC1CCC(N2CCC(c3c[nH]c4ccccc34)CC2)CC1` (stereo unspecified), for which the figures for the inhibition in test [1], in test [2] and in test [3] were 26%, 6.98% and 4.41%, respectively.

Regarding `COc1nc(N)ncc1C(=O)NC1CN2CCC1CC2` (stereo unspecified), the inhibition in test [1] is 7.43%; in test [2], 6.98%; in test [3] it was 7.08%.

Consider `CC[C@H]1CN2CC[C@H]1C[C@H]2[C@H](O)c1cc(/C=C/c2ccc(F)cc2)nc2ccc(OC)cc12`, for which the inhibition in test [1] came out at 4.05%; in test [2] it was 1.87%; in test [3], 2.03%.

Consider `O=C(C=Cc1cccc(Cl)c1Cl)NC1CCC(CN2CCC(c3c[nH]c4ccccc34)CC2)CC1` (stereo unspecified), for which the inhibition in test [1] is 9.75% and 1.21%; in test [2] it was 23.6% and 3.22%; in test [3], 11.8% and -0.36%.
